Over roughly 16,000 sequences, “e-score” has its median near -0.044; the highest 2% begin near 0.38. This is one part of a sample in which the highest values are shown more often than they occur.
Target: T1, GST-NbGlk1(82-244) (Nicotiana benthamiana)
T1 chain: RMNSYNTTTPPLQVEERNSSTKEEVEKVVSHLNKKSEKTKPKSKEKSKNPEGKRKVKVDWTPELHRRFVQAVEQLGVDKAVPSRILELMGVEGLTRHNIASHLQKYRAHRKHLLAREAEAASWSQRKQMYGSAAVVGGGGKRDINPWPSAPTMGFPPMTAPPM
Assay: protein-binding microarray; NbGlk1 is a Golden2-like transcription factor of Nicotiana benthamiana; high values mean tight binding
Settings: protein: recombinant; tags: GST (pTH6838); dsDNA, one strand shown

| Sequence | binding signal [E-score] |
| --- | --- |
| ATCTGTTC | 0.214 ± 0.0509 |
| AGTATTTG | 0.208 ± 0.054 |
| AATCTCGA | 0.436 ± 0.00491 |
| ACGCGATA | 0.252 ± 0.00347 |
| AGGGTAAT | 0.262 ± 0.0657 |
| ATATGGAA | 0.219 ± 0.0165 |
| ATCTGCTA | 0.331 ± 0.0558 |
| ATTGCGGG | 0.26 ± 0.0952 |
| ATCTCTAC | 0.297 ± 0.0234 |
| AGAGATTG | 0.325 ± 0.048 |
| AATATCTG | 0.423 ± 0.0344 |
| AAATCAAT | 0.31 ± 0.0292 |
| ATTACGGA | 0.366 ± 0.0276 |
| ATTTCCCA | 0.329 ± 0.00415 |
| ATTCCGCA | 0.238 ± 0.0649 |
| AATCACGC | 0.256 |
| ATTGCTAC | 0.23 ± 0.0982 |
| ATTCGGGA | 0.286 ± 0.0532 |
| AATCCCCT | 0.2621 ± 0.00234 |
| AAATCCCT | 0.354 ± 0.00608 |
| ATTCTATA | 0.284 ± 0.0791 |
| ACGGATTA | 0.312 ± 0.00583 |
| ATAATCTC | 0.346 ± 0.064 |
| ATTGTGTC | 0.225 ± 0.0437 |

| Sequence | binding signal [E-score] |
| --- | --- |
| ATATCTAC | 0.392 ± 0.0225 |
| AAGATCAC | 0.225 ± 0.0928 |
| ATCGAAAT | 0.387 ± 0.0408 |
| CAGCAATC | 0.339 ± 0.0127 |
| ATATTCTC | 0.402 ± 0.0347 |
| ATTCTTGG | 0.242 ± 0.0219 |
| ATCGCAAA | 0.234 ± 0.0734 |
| CAATCCTC | 0.269 ± 0.0948 |
| AAATCTTC | 0.446 ± 0.0208 |
| AGATCGCT | 0.346 ± 0.00634 |
| CAGATTTC | 0.4864 ± 0.00115 |
| CAAATCCC | 0.315 ± 0.0145 |
| AAATCTCC | 0.439 ± 0.00952 |
| ATTCTCCC | 0.255 ± 0.0215 |
| ACTGCGAT | 0.208 ± 0.0497 |
| ACAATCTA | 0.3803 ± 0.00317 |
| AATTGCGT | 0.233 ± 0.0124 |
| AGATTTCC | 0.4969 ± 0.000664 |
| ATATATCA | 0.276 ± 0.0382 |
| AATCTCAG | 0.428 ± 0.00714 |
| CAAAATCA | 0.314 ± 0.00439 |
| ATCCGCGG | 0.28 ± 0.0747 |
| CAGATTTA | 0.276 ± 0.0107 |
| AAATTTCG | 0.332 ± 0.0714 |

| Sequence | binding signal [E-score] |
| --- | --- |
| ACGGAATA | 0.264 ± 0.0173 |
| CACGTATC | 0.216 ± 0.0457 |
| ACAATCAA | 0.223 ± 0.00556 |
| AGATTTTA | 0.414 ± 0.0235 |
| AAAGGAAT | 0.27 ± 0.0558 |
| ATATCAAA | 0.228 ± 0.00678 |
| AGATTGCT | 0.426 ± 0.00629 |
| ATCCATTG | 0.253 ± 0.0582 |
| ATCTTCCG | 0.316 ± 0.0643 |
| AAGATATC | 0.4749 ± 0.00348 |
| ATATATGG | 0.224 ± 0.0844 |
| AGATTCCA | 0.433 ± 0.0111 |
| ATTCTCTG | 0.358 ± 0.0226 |
| AAAGATTA | 0.318 ± 0.0346 |
| AATCTTAT | 0.377 ± 0.038 |
| AGAATCTG | 0.4793 ± 0.00413 |
| ATTACCCA | 0.234 ± 0.0351 |
| AGAGATCC | 0.346 ± 0.0193 |
| ATTACAAA | 0.302 ± 0.0597 |
| ATTCTCTA | 0.306 ± 0.094 |
| CAATCCTG | 0.3281 ± 0.00274 |
| AATCTCAA | 0.421 ± 0.0141 |
| AATTTATA | 0.264 ± 0.104 |
| AATCCACG | 0.406 ± 0.0241 |

| Sequence | binding signal [E-score] |
| --- | --- |
| AAAAATAA | 0.229 ± 0.0366 |
| AAAGATAC | 0.21 ± 0.0674 |
| ATCTCGGA | 0.36 ± 0.00407 |
| AGCGCAAT | 0.303 ± 0.0261 |
| AGATATCA | 0.434 ± 0.0219 |
| ATCACGAT | 0.29 ± 0.0315 |
| AATTCCCC | 0.225 ± 0.0402 |
| AATCCCAC | 0.318 ± 0.0378 |
| ATCTCGCA | 0.324 ± 0.0204 |
| ACCGGAAT | 0.243 ± 0.0509 |
| ATTCTTTA | 0.258 ± 0.0767 |
| ATCCTCCG | 0.257 ± 0.0282 |
| AGATTACT | 0.429 |
| AGATATCC | 0.47954 ± 0.00034 |
| AGAATCGG | 0.375 ± 0.00432 |
| ATCCGGCA | 0.253 ± 0.0503 |
| ATCGAATC | 0.354 ± 0.00608 |
| ATTCCGAG | 0.275 ± 0.0409 |
| ATCTCGTG | 0.357 ± 0.0779 |
| ATATCGAG | 0.296 ± 0.0718 |
| ATTTTCAG | 0.282 ± 0.0614 |
| ATAAGATA | 0.301 ± 0.0184 |
| ATCGCGAA | 0.323 ± 0.0256 |
| AAATAAAT | 0.24 ± 0.102 |

| Sequence | binding signal [E-score] |
| --- | --- |
| ATCTTGGG | 0.216 ± 0.0663 |
| AAGAGATC | 0.377 ± 0.0169 |
| ACTAATAT | 0.2093 ± 0.00102 |
| AATCTTAA | 0.411 ± 0.0114 |
| AGATCCGC | 0.34 ± 0.0528 |
| AAATTCGC | 0.284 ± 0.0251 |
| ATTCTCAA | 0.329 ± 0.0151 |
| AAGATTCG | 0.41 ± 0.0145 |
| ATTATCTA | 0.201 ± 0.0162 |
| ATAATCTG | 0.356 ± 0.0112 |
| AAAAATCT | 0.4495 ± 0.00385 |
| ACGTATCG | 0.2234 ± 0.00122 |
| ATCGGAGA | 0.249 ± 0.0227 |
| AAGATCGA | 0.225 ± 0.00987 |
| ACTTAGAT | 0.257 ± 0.118 |
| ATCTATCA | 0.276 ± 0.0314 |
| ATTTCACA | 0.304 ± 0.0596 |
| ATTCGCAG | 0.292 ± 0.0538 |
| ATTACCGC | 0.289 ± 0.0145 |
| ATAGATTC | 0.437 ± 0.0195 |

From article PMC5836133, “The intracellular immune receptor Rx1 regulates the DNA-binding activity of a Golden2-like transcription factor”
